Results filed as inconclusive are left out. Some compounds were tested as several samples or in several runs, with calls that do not always agree. Activity calls are given as the source filed them. Unless noted, the call rests on the fitted dose curve; in most records, active means well fitted curve in the direction sought with a large enough effect in the repeat runs; inconclusive means weak or mixed curves; inactive means no such curve, though single readings can be large; an effect the other way counts as inactive or inconclusive.

This is an account of results in PubChem BioAssay (Tox21).

The nature of test [1]: qHTS assay to identify small molecule agonists of the peroxisome proliferator-activated receptor delta (PPARd) signaling pathway - cell viability counter screen (AID 743211). Further: nearly all actives have a fitted effect of over 55% in size. Further: potency means the concentration at half of the fitted maximal effect. The gist of the method:
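PPARd-bla HEK293H cells (3000/well) were pre-incubated 5 h at 37 C, then exposed to compound for 17 h at 37 C. After 2 h with LiveBLAzer substrate, CellTiter-Glo was added to the same wells; luminescence read after 30 min at room temperature.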
(In general: In qHTS, concentration-response curves come from the screen itself.)

For test [2], the target named is Peroxisome proliferator-activated receptor delta (Homo sapiens) (UniProt Q03181). Briefly: qHTS assay to identify small molecule agonists of the peroxisome proliferator-activated receptor delta (PPARd) signaling pathway (AID 743212; calls by dose curve). In short, it runs like this: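 GeneBLAzer UAS-bla HEK293H cells carrying a PPARδ construct were exposed to compounds at 37 °C. Beta-lactamase activity was read by FRET fluorescence after 2 h at room temperature with LiveBLAzer B/G substrate.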
Peroxisome proliferator-activated receptor delta (Homo sapiens), sequence (Q03181 whole entry, looked up): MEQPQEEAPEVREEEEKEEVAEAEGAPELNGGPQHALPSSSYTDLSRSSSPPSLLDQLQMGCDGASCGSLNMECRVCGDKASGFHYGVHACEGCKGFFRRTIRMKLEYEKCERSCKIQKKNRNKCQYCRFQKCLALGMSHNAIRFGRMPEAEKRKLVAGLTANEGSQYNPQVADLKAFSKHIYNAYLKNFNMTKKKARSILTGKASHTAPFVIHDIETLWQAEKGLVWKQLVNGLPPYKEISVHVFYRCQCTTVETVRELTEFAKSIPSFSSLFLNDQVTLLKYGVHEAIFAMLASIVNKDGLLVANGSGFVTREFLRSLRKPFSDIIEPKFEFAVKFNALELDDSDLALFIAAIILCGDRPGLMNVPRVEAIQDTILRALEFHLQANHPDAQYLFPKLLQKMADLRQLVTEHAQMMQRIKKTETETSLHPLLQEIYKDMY

The nature of test [3]: qHTS assay to identify small molecule antagonists of the peroxisome proliferator-activated receptor delta (PPARd) signaling pathway - cell viability counter screen (AID 743213). Further: nearly all actives have a fitted effect of over 50% in size. In short, it runs like this: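 Same-well viability: cells pre-incubated 5 h, dosed with compound plus 300 nM L165041, kept 17 h at 37 C, FRET substrate 2 h RT, then CellTiter-Glo 30 min RT and luminescence.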

Test [4] has as its target Peroxisome proliferator-activated receptor delta (Homo sapiens) (UniProt Q03181). The test is described as follows: qHTS assay to identify small molecule antagonists of the peroxisome proliferator-activated receptor delta (PPARd) signaling pathway (AID 743215; active means well fitted inhibition curve with a large enough effect in the signal ratio in the repeat runs, not every such curve was filed as active; the % refers to the signal ratio;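 further: cells stimulated with agonist L165041 at 300 nM final during compound exposure; series mostly up to about 62 µM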). In short, it runs like this: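 HEK293H UAS-bla, PPARd; agonist L165041 300 nM final with cpd in DMSO; 37 C 17 h; FRET substrate, RT 2 h; fluorescence intensity.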

Test [5] is described as follows: qHTS assay to identify small molecule antagonists of the farnesoid-X-receptor (FXR) signaling pathway - cell viability counter screen (AID 743221; active means well fitted cell-killing curve with a large enough effect in the repeat runs, not every such curve was filed as active; further: nearly all actives have a fitted effect of over 50% in size). The gist of the method: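 GeneBLAzer FXR-UAS-bla HEK 293T cells, compound plus chenodeoxycholic acid (50 uM final), 16 h at 37 C. CellTiter-Glo added to the same wells after the beta-lactamase read; luminescence read after 30 min at room temperature as viability.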

For test [6], the target named is Vitamin D3 receptor (Homo sapiens) (UniProt P11473). Briefly: qHTS assay to identify small molecule agonists of the vitamin D receptor (VDR) signaling pathway (AID 743222; calls by dose curve). In short, it runs like this: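 In VDR-bla cells, compound-induced beta-lactamase expression is quantified by FRET substrate fluorescence. Treatment lasts 16 h at 37C; substrate develops 2 h at room temperature.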
Vitamin D3 receptor (Homo sapiens), sequence (P11473 whole entry, looked up): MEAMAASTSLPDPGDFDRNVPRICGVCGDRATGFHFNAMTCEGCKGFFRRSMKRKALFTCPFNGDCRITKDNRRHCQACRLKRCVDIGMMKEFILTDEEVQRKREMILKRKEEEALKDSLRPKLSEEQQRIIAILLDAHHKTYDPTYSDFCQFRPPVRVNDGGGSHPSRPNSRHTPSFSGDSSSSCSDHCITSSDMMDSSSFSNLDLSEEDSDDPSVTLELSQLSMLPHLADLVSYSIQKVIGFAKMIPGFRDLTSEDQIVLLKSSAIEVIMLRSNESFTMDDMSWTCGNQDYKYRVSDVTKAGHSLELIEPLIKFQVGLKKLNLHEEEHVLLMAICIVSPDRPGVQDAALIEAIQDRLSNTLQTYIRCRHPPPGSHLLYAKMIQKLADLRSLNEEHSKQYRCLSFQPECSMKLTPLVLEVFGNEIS

For test [7] the target is unchanged. Briefly: qHTS assay to identify small molecule antagonists of the vitamin D receptor (VDR) signaling pathway (AID 743223; active means well fitted inhibition curve with a large enough effect in the signal ratio in the repeat runs, not every such curve was filed as active; the % refers to the signal ratio). In short, it runs like this: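 VDR-bla cells were treated with compound plus 3 nM final 1alpha,25-dihydroxyvitamin D3 for 16 h at 37C. Beta-lactamase reporter read by B/G FRET substrate fluorescence after 2 h at room temperature. qHTS format.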

Test [8] in a line: qHTS assay to identify small molecule agonists of the farnesoid-X-receptor (FXR) signaling pathway - cell viability counter screen (AID 743218). Further: nearly all actives have a fitted effect of over 45% in size. The gist of the method:
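Parallel cytotoxicity test: compound-treated (16 h, 37 C) HEK 293T FXR-bla reporter cells were lysed with CellTiter-Glo and luminescence recorded.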

Test [9] has as its target Bile acid receptor (Homo sapiens) (UniProt Q96RI1). Briefly: qHTS assay to identify small molecule antagonists of the farnesoid-X-receptor (FXR) signaling pathway (AID 743217; active means well fitted inhibition curve with a large enough effect in the signal ratio in the repeat runs, not every such curve was filed as active; the % refers to the signal ratio). The gist of the method:
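GeneBLAzer FXR-UAS-bla HEK 293T, CDCA-stimulated (50 uM final). Compound treatment 16 h, 37 °C. Detection: beta-lactamase cleavage of B/G FRET substrate, fluorescence.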

The target is the same in test [10]. Briefly: qHTS assay to identify small molecule agonists of the farnesoid-X-receptor (FXR) signaling pathway (AID 743220; active means well fitted activation curve with a large enough effect in the signal ratio in the repeat runs, not every such curve was filed as active; the % refers to the signal ratio). In short, it runs like this:
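Beta-lactamase reporter under UAS control in GeneBLAzer FXR HEK 293T cells (5000/well) measured with LiveBLAzer FRET substrate after 2 h at room temperature. Compound exposure lasted 16 h at 37C.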

Bile acid receptor (Homo sapiens), sequence (Q96RI1 whole entry, looked up): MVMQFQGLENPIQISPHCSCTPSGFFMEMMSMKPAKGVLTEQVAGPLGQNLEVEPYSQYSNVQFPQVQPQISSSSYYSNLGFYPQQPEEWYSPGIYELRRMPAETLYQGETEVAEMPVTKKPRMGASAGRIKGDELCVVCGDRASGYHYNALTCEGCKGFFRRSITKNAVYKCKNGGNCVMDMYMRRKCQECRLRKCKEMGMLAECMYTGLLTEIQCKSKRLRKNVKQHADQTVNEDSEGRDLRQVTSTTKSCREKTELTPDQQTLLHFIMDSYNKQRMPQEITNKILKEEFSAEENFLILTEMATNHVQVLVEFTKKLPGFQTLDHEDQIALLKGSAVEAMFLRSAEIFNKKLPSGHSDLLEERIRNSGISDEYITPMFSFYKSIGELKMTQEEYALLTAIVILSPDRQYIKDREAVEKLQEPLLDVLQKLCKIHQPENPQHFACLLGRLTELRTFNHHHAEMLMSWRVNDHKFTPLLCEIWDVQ

Consider `Cc1c(NC(C)C)c(=O)n(-c2ccccc2)n1C`, for which the Potency result in test [1], in test [3], in test [4] and in [5] was “inactive” each time. For the same compound, the compound was called inactive in test [2], in test [6] and in [7].
`N=C(N)c1ccc(OCCCOc2ccc(C(=N)N)cc2)cc1`: the Potency result in test [1], in test [3], in test [4] and in test [8] was “inactive” in each case. Also, the result in test [2] and in [7] was inactive.
For the compound `CC/C=C\CC/C=C/C(OCC)OCC`, the Potency entry in [1], in test [3], in test [4], in test [8] and in [5] was “inactive” each time. Further, the outcome in test [2] was inactive.
Take `O=c1cc(CO)occ1O`: the Potency result in test [1], in [3], in test [4], in [8] and in test [5] was “inactive” in each case. In addition, the call in test [2], in test [6] and in [7] was inactive.
With `CCc1nccnc1CC`, the Potency entry in [1], in test [3], in test [4], in test [8] and in test [5] was “inactive” throughout. Moreover, the compound was classed as inactive in test [2], in test [6] and in test [7].
Take `C[C@@H]1CCN(C(=O)[C@H](CCCN=C(N)N)NS(=O)(=O)c2cccc3c2NC[C@H](C)C3)[C@@H](C(=O)O)C1`: the Potency entry in test [1], in [3], in [4], in [8] and in test [5] was “inactive” in each case. For the same compound, the compound was classed as inactive in test [2].
As for `CCCCNC(=O)NCCCC`, the Potency result in test [1], in test [3], in test [4], in test [8] and in [5] was “inactive” in each case. For the same compound, the compound was classed as inactive in [2], in [6] and in [7].
For the compound `ClC(Cl)(Br)Br`, the Potency result in [1], in [3], in test [4], in [8] and in [5] was “inactive” throughout. Further, the compound was classed as inactive in test [2], in [6] and in test [7].
`CC(=O)OCC(CCn1cnc2cnc(N)nc21)COC(C)=O`: the Potency entry in [1], in test [3], in [4], in test [8] and in test [5] was “inactive” in each case. Further, the compound was called inactive in test [2], in [6] and in test [7].
Regarding `Cc1cccc(C)c1NC(=O)C(C)N` (stereo unspecified), the Potency result in test [1], in test [3], in [4], in test [8] and in test [5] was “inactive” each time. Further, the outcome in [2] and in [7] was inactive.
As for `O=[N+]([O-])c1ccc(F)cc1F`, the Potency result in [1], in [3], in test [4], in test [8] and in test [5] was “inactive” throughout. Moreover, the compound was classed as inactive in test [2], in test [6] and in test [7].
For the compound `Nc1ccccc1S(=O)(=O)O`, the Potency result in [1], in test [3], in test [4] and in test [8] was “inactive” in each case. Moreover, the result in [2], in test [6] and in [7] was inactive.
For the compound `O=Cc1cccc([N+](=O)[O-])c1`, the Potency entry in [1], in test [3], in test [4], in test [8] and in test [5] was “inactive” throughout. For the same compound, the compound was called inactive in test [2] and in test [7].
Consider `OC[C@]1(O)OC[C@@H](O)[C@H](O)[C@@H]1O`, for which the Potency entry in test [1], in test [3], in [4], in [8] and in test [5] was “inactive” throughout. In addition, the compound was classed as inactive in test [2], in test [6] and in [7].
In the case of `CCOC(=O)C(=O)OCC`, the Potency result in test [1], in test [3], in test [4], in [8] and in [5] was “inactive” in each case. In addition, the result in test [2], in [6] and in test [7] was inactive.
For the compound `COC(=O)CCSCCC(=O)OC`, the Potency result in [1], in test [4] and in [5] was “inactive” each time. In addition, the compound was called inactive in [2], in [9] and in test [10].
`O=C(O)c1ccccc1OP(=O)(O)O`: the Potency result in test [1], in test [4], in test [8] and in test [5] was “inactive” throughout. Besides, the outcome in test [2], in test [6] and in [7] was inactive.
`CN1N=C(C(N)=O)CCC1=O`: the Potency result in [1], in test [3], in [8] and in [5] was “inactive” in each case. The call in test [2] was inactive.
With `CN1CCC(=C2c3ccccc3CC(=O)c3sccc32)CC1`, the Potency result in [1], in test [4], in test [8] and in test [5] was “inactive” each time. The call in test [2], in [9], in [10], in [6] and in test [7] was inactive.
On to `NS(=O)(=O)c1ccc(C(=O)O)cc1`, for which the Potency result in [1], in test [4], in test [8] and in test [5] was “inactive” in each case. The outcome in test [2], in [9] and in [10] was inactive.
`COc1cc(C(=O)N2CCCCCCC2)cc(OC)c1OC`: the Potency entry in test [1], in [4], in test [8] and in [5] was “inactive” throughout. The result in [2], in [9], in test [10] and in test [6] was inactive.
As for `COC(=O)C1=C(C)NC(C)=C(C(=O)OC)C1c1ccccc1[N+](=O)[O-]`, the Potency in test [1] is 49 µM (active) and inactive. Further, the compound was classed as inactive in [2], in test [9], in [10] and in test [7]. For the same compound, the Potency entry in test [4], in test [8] and in test [5] was “inactive” throughout.
In the case of `Cc1cccn2c(=O)c(-c3nnn[nH]3)cnc12`, the Potency entry in test [1], in test [3] and in test [5] was “inactive” each time. In addition, the result in test [2] was inactive.
As to `CC/C=C\CCOC(C)=O`, the Potency result in test [1], in test [4], in test [8] and in test [5] was “inactive” in each case. Further, the compound was called inactive in test [2], in test [9], in test [10], in [6] and in test [7].
Consider `CCOC(=O)c1ccc(C)cc1`, for which the Potency entry in [1], in test [4], in test [8] and in [5] was “inactive” each time. Besides, the result in test [2] and in test [6] was inactive.
As to `O=C1NC(=O)[C@@]2(CCOc3ccc(F)cc32)N1`, the Potency entry in test [1], in [3], in test [8] and in test [5] was “inactive” in each case. Also, the compound was called inactive in [2], in test [6] and in [7].
On to `CC(C)CNCC(C)C`, for which the Potency result in test [1], in test [4], in [8] and in test [5] was “inactive” throughout. In addition, the compound was classed as inactive in test [2], in [9], in test [10] and in test [6].
`COc1c(N2C[C@@H]3CCCN[C@@H]3C2)c(F)cc2c(=O)c(C(=O)O)cn(C3CC3)c12`: the Potency entry in [1], in test [4], in test [8] and in test [5] was “inactive” each time. The outcome in test [2], in test [9] and in test [10] was inactive.
Take `OC(CCN1CCCCC1)(c1ccccc1)C1CC2C=CC1C2` (stereo unspecified): the Potency result in test [1], in test [4] and in test [8] was “inactive” each time. Further, the call in [2], in test [9], in [10], in test [6] and in test [7] was inactive.
In the case of `CCCCCSCCCCC`, the Potency result in test [1], in [4], in test [8] and in test [5] was “inactive” in each case. In addition, the compound was classed as inactive in test [2], in test [9] and in [10].
